Test results reported in PubChem BioAssay (NCATS).
Records with an inconclusive call do not appear. Activity calls are given as the source filed them. The call rests on the fitted dose curve; in most records, active means well fitted cell-killing curve with a large enough effect; inconclusive means small, poorly fitted or top-dose-only effect; inactive means flat fitted curve, though single readings scatter.

test: qHTS of pediatric cancer cell lines to identify multiple opportunities for drug repurposing: Primary screen for Rh18 cells (AID 1347102); details: Rh18 rhabdomyosarcoma viability, CellTiter-Glo luminescence, 48 h; series mostly up to 46 µM; activity change, negative = cytotoxic: at the top concentration; further: nearly all actives have a fitted effect of over 65% in size
From the text: Drug repurposing or repositioning has been offered as a strategy for drug development in oncology programs. This approach has special potential for childhood cancers and other rare or orphan diseases, where the expected return on new drug development has been a disincentive to pharmaceuticals.
In this project we exploit the poly-pharmacology of drugs to discover new indications via phenotypic screening of a panel of 19 well-characterized cell lines derived from solid tumors seen in children and adolescents. The goal is to identify approved drugs with previously unrecognized anticancer properties that has the potential to reveal new mechanisms and biological processes involved in carcinogenesis or drug resistance. We employed a titration-based paradigm (quantitative high-throughput screening or qHTS), where all compounds were tested at multiple concentrations for their effect on cell viability. Concentration-response curves (CRCs) were derived directly from the primary screen, and both potency and efficacy values were used to identify compounds with robust bioactivity profiles. We screened the NIH Chemical Genomics Center (NCGC) Pharmaceutical Collection (NPC) and Mechanism Interrogation Plate (MIPE) small molecule collections of approved and investigational compounds against these cell lines; and measured metabolically active cells after 48 hours of compound treatment as a proxy for cell viability.
Assay Submitter: Nathalia J. Martinez, National Center for Advancing Translational Sciences, National Institutes of Health, Rockville, MD, USA; email: natalia.martinez@nih.gov
[1] Shen, M et al. Quantitative high-throughput phenotypic screening of pediatric cancer cell lines identifies multiple opportunities for drug repurposing. Oncotarget 2017 Dec 19;9(4):4758-4772. PMID 29435139.
The cells were obtained from University of North Carolina (UNC), Pediatric Preclinical Testing Program (PPT), and Coriell Institute (CI).
qHTS cell viability assay:
Cells were assayed in growth media at a density of 500-1,000 cells/well. Five microliters of cells were dispensed into 1,536-well, white, solid-bottom, TC-treated plates (Greiner Bio One) using a multidrop dispenser and incubated at 37 degrees C, 5% CO2, under a humidified atmosphere for 5 hours. Twenty-three nanoliters of compounds and controls (neutral control DMSO or positive control bortezomib at final concentration of 2.3 µM) were subsequently transferred by Kalypsys pintool. For primary screens, the MIPE collection was tested at 11-point dilutions (final concentrations range from 0.78 nM to 46 µM) and the NPC collection at 8-point dilutions (final concentrations range from 0.59 nM to 46 µM). Compounds tested in follow-up screens were assayed at 11-point dilutions. Cells were incubated for 48 hours, followed by addition of 3 µL of CellTiter-Glo (Promega). After a 15 min incubation at room temperature, samples were analyzed for luminescence intensity using a ViewLux High-throughput CCD imager equipped with clear filters.
On the % scale 0 is the no-effect control and ±100 the full control effect; potency means the concentration at half of the fitted maximal effect.

| SMILES | activity change, negative = cytotoxic | Potency |
| --- | --- | --- |
| COc1cc(NC(=O)c2ccc(-c3ccc(Cl)cc3)o2)cc(OC)c1 | -16.1% (inactive) |  |
| CC(C)(C)COc1ccc(-n2cc(C(=O)O)cn2)cc1C#N | 1.07% (inactive) |  |
| O=C(Nc1ccccc1-c1cn2c(CN3CCNCC3)csc2n1)c1cnc2ccccc2n1 |  | 8.33 µM (active) |
| COC[C@@H](c1ccc(C(F)(F)F)cc1)N1CCN(C2(C)CCN(C(=O)c3c(C)ncnc3C)CC2)C[C@H]1C | -9.65% (inactive) |  |
| C[N+]1(C)[C@@H]2CC(OC(=O)[C@H](CO)c3ccccc3)C[C@H]1[C@H]1O[C@@H]12 (stereo not given in full) | 15.8% (inactive) |  |
| CC(=O)N[C@@H](CS)C(=O)O | 14.4% (inactive) |  |
| NC(=O)[C@@H](CCC(F)(F)F)N(Cc1ccc(-c2ncon2)cc1F)S(=O)(=O)c1ccc(Cl)cc1 | -14.4% (inactive) |  |
| COc1ccc(-c2nc(N3CCOCC3)c3sc(CN(C)c4ncc(C(=O)NO)cn4)cc3n2)cn1 |  | 0.001 µM (active) |
| CCN(CC)C(=O)c1ccc(O)c(OC)c1 | 16.7% (inactive) |  |
| O=c1c(-c2ccc(O)cc2)coc2cc(O)ccc12 | 1% (inactive) |  |
| Clc1ccc(-c2nc3sccn3c2C=NOCc2ccc(Cl)c(Cl)c2)cc1 | 8.65% (inactive) |  |
| CCOC(=O)C1=C(N)Oc2ccc(Br)cc2C1C(C#N)C(=O)OCC (stereo not given) |  | 14.8 µM (active) |
| CCCCCN(C)CCC(O)(P(=O)(O)O)P(=O)(O)O | 15.2% (inactive) |  |
| COc1ccccc1N1CCN(CCCNc2cc(=O)n(C)c(=O)n2C)CC1 | 12.2% (inactive) |  |
| Cc1nc(N)sc1-c1ccnc(Nc2ccc(N3CCOCC3)cc2)n1 |  | 16.6 µM (active) |
| C[C@H]1[C@H](NC(=O)C(=NOC(C)(C)C(=O)O)c2csc(N)n2)C(=O)N1S(=O)(=O)O | 30% (inactive) |  |
| CC(C)n1nc(-c2ccc3oc(N)nc3c2)c2c(N)ncnc21 |  | 0.235 µM (active) |
| O=C(CCN1CCN(C(=O)OCc2cc(Cl)cc(Cl)c2)CC1)c1ccc2[nH]c(=O)oc2c1 | 10.7% (inactive) |  |
| CN1C[C@H]2c3ccccc3Oc3ccc(Cl)cc3[C@@H]2C1 |  | inactive |
| O=C1NC(=O)C(=Cc2ccc(-c3ccc(F)cc3)o2)S1 | -2.38% (inactive) |  |

| SMILES | activity change, negative = cytotoxic | Potency |
| --- | --- | --- |
| O=C1NCC2(CCN(CCc3ccccc3)CC2)O1 | 10.7% (inactive) |  |
| Nc1ncnc2c1ncn2[C@@H]1O[C@H](CO)C[C@@H]1O | 9.3% (inactive) |  |
| O=c1cc(N2CCOCC2)oc2c(-c3cccc4c3sc3ccccc34)cccc12 |  | 18.7 µM (active) |
| COc1cc2ncnc(Nc3ccc(F)c(Cl)c3)c2cc1OCCCN1CCOCC1 |  | 34 µM (active) |
| Cc1ccc(Nc2cc(-c3cccc(N4C(=O)c5ccccc5C4=O)c3)ncn2)cc1NS(C)(=O)=O | -3.11% (inactive) |  |
| Cc1[nH]c(C=C2C(=O)Nc3ccc(S(=O)(=O)Cc4c(Cl)cccc4Cl)cc32)c(C)c1C(=O)N1CCC[C@H]1CN1CCCC1 |  | 14.8 µM (active) |
| CC(C)(C)c1ccc(C(O)CCCN2CCC(C(O)(c3ccccc3)c3ccccc3)CC2)cc1 (stereo not given) | 18.8% (inactive) |  |
| O=C1NC(=O)C(=Cc2ccc3c(c2)OC(F)(F)O3)S1 | -9.2% (inactive) |  |
| O=c1cc(-c2cccc3c2Sc2ccccc2S3)oc(N2CCOCC2)c1 | -23.5% (inactive) |  |
| O=C(O)Cc1cccc2ccccc12 |  | inactive |
| CN(C)Cc1ccc(-c2nc3cccc4c3n2CCNC4=O)cc1 | 5.22% (inactive) |  |
| CC(=Cc1ccccc1)C=C1SC(=S)N(CC(=O)O)C1=O | 6.84% (inactive) |  |
| C=C1C(=O)OC2C=C(C)CCC=C(C)CCC12 (stereo not given) | -1.57% (inactive) |  |
| Cn1c(N2CCCCS2(=O)=O)nc(C(=O)NCc2ccc(F)cc2)c(O)c1=O | -0.171% (inactive) |  |
| CN(C)c1cc(NC(=O)CNC(C)(C)C)c(O)c2c1C[C@@H]1C[C@H]3[C@H](N(C)C)C(=O)C(C(N)=O)=C(O)[C@@]3(O)C(=O)C1=C2O | -9.15% (inactive) |  |
| NC(=O)c1ccc2nc(-c3ccc(Oc4ccc(Cl)cc4)cc3)[nH]c2c1 | 1.49% (inactive) |  |
| N[C@H](CSC(c1ccccc1)(c1ccccc1)c1ccccc1)C(=O)O | 2.04% (inactive) |  |
| CC(=O)N(C)C1(c2ccccc2)CCN(CCC[C@]2(c3ccc(Cl)c(Cl)c3)CCCN(C(=O)c3ccccc3)C2)CC1 |  | 26.4 µM (active) |
| Cc1ccc(C(=O)Nc2cccc(C(F)(F)F)c2)cc1Nc1nc(-c2cccnc2)nc2c1cnn2C |  | 20.9 µM (active) |
| O=C1NC(=O)C(c2ccccc2)(c2ccccc2)N1 | 0.9% (inactive) |  |
